High-throughput results (PubChem)
ELG1 repair inh – qHTS screen for small molecules that inhibit ELG1-dependent DNA repair in human embryonic kidney (HEK293T) cells expressing luciferase-tagged ELG1; HEK293T ELG1-luciferase reporter, luminescence, 16 h; DNA damage induced by 5-fluorouridine; Potency, µM (highest dose often 46.1 µM), for inactives: top-dose activity change, negative = inhibition, usual class: inhibitors; 330,000 compounds, 2.3% hits; further: on the % scale 0 is the no-effect control and ±100 the full control effect; nearly all actives have a fitted effect of over 55% in size
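HEK293T cells expressing luciferase-tagged ELG1 (2,000/well) received 5-Fluorouridine plus compound or DMSO for 16 hr at 37 °C. Luciferase was read by ONE-Glo luminescence after 30 min at room temperature.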
A549 viability – Nrf2 qHTS screen for inhibitors: counterscreen for cytotoxicity | A549 ARE-Fluc cells, CellTiter-Fluor viability, 18-24 h | Potency, µM (highest dose often 46 µM), for the others: at the top dose activity change, negative = cytotoxicity, actives largely listed as inhibitors | 390,000 compounds, 0.16% hits; further: on the % scale 0 is the no-effect control and ±100 the full control effect
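Cytotoxicity counterscreen: CellTiter-Fluor fluorescence was measured in A549 ARE_Fluc cells after 18-24 h of compound exposure in a concentration series. The subsequent BugLite luminescent read reports ARE-luciferase activity.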
IDH1 R132H inh – qHTS for Inhibitors of mutant isocitrate dehydrogenase 1 (IDH1): qHTS. Isocitrate dehydrogenase [NADP] cytoplasmic (Homo sapiens), O75874. IDH1-R132H enzyme, NADPH consumption, diaphorase/resazurin fluorescence. Potency, µM (highest dose often 76.6 µM), for the others: at the highest dose activity change, negative = inhibition, usual class: inhibitors. 390,000 compounds, 0.093% hits. AID 602179, 2012; further: on the % scale 0 is the no-effect control and ±100 the full control effect; nearly all actives have a fitted effect of over 65% in size
Target sequence (O75874 whole entry R132H, stated change not applied): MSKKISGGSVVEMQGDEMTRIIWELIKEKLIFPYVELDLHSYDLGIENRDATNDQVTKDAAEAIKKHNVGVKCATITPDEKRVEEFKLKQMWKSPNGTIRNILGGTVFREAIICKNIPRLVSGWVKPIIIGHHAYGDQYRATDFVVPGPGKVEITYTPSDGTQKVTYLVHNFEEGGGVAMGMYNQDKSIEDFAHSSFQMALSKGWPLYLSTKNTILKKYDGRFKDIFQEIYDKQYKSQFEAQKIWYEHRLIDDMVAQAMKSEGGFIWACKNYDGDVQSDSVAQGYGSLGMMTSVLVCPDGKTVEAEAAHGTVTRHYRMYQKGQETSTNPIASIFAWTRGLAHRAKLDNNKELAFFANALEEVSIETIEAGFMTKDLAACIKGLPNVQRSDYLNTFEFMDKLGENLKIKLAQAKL
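IDH1-R132H (0.5 ug/mL) preincubated 30 min with compound, then NADPH (0.016 mM) and alpha-KG (2 mM) added; 80 min at RT, pH 7.5. Remaining NADPH coupled via diaphorase/resazurin to fluorescence (540/590 nm); concentration-response curves normalized to no-enzyme control.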
Nrf2 activator – qHTS of Nrf2 Activators; Potency, µM (top dose mostly 46.1 µM), for the others: at the top dose activation, actives largely listed as activators; 410,000 compounds, 0.31% hits; AID 624171, 2012; AREc32 ARE-luciferase reporter (MCF7-derived line), luminescence, 24 h; further: % of control where 0% means no effect; nearly all actives have a fitted effect of over 65% in size
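Luminescent ARE reporter assay in AREc32_Fluc cells: overnight plating at 37 deg C, 24 hr compound incubation, Steady-Glo added, 30 min RT before reading.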
Nrf2 block – Nrf2 qHTS screen for inhibitors; A549 ARE-Fluc reporter, luciferase luminescence, 18-24 h; AID 504444, 2011; Potency, µM (highest dose often 46 µM), without a hit: top-dose activity change, negative = inhibition, hits mostly inhibitors; 360,000 compounds, 2.1% hits; further: on the % scale 0 is the no-effect control and ±100 the full control effect; nearly all actives have a fitted effect of over 60% in size
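Two sequential reads on A549 ARE_Fluc cells exposed to compound for 18-24 h: a CellTiter-Fluor fluorescence read for viability, then a luciferase luminescence read for Nrf2/ARE activity.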
The depositor's hits bear a star; [ ] = dose if it differs, or a comment. In the library only some 3.8% were active in any assay of this set; here they are far more common. The call rests on the fitted dose curve; in most records, active means well fitted curve in the direction sought with a large enough effect; inconclusive means small, poorly fitted or top-dose-only effect, or another doubt; inactive means no such curve, though single readings can be large; an effect the other way counts as inactive or inconclusive. Potency means the concentration at half of the fitted maximal effect.

For N#CC1=C(N)C(C#N)(C#N)C(c2cccnc2)C2CC(c3ccccc3)CC=C12 (stereo not drawn) the results were ELG1 repair inh inconclusive, A549 viability -7%, IDH1 R132H inh 13µM* and Nrf2 activator inconclusive.
Screening Cc1c(C(=O)NCc2ccccc2)oc2ccc(S(=O)(=O)N3CCCC3)cc12 returned ELG1 repair inh 15µM*, A549 viability inconclusive, IDH1 R132H inh -7%, Nrf2 activator 2% and Nrf2 block -11%.
For Cc1cc(C)cc(N(C(=O)c2cc3ccccc3oc2=O)C2C=CS(=O)(=O)C2)c1 (stereo not drawn) the results were ELG1 repair inh -10%, A549 viability 4%, IDH1 R132H inh 0%, Nrf2 activator 14µM* and Nrf2 block -5%.
For COc1ccccc1CNC(=O)c1cc2c(=O)oc3ccc(C)cc3c2s1 the results were A549 viability 17%, IDH1 R132H inh -9%, Nrf2 activator -1% and Nrf2 block 9%.
For CCn1c(=O)cc(OCC(=O)Nc2ccc(C)c(F)c2)c2ccccc21 the results were A549 viability -6%, IDH1 R132H inh 1%, Nrf2 activator 1% and Nrf2 block 17%.
For COCCCNC(=O)C1CCN(c2ncnc3c2nc2n3CCCCC2)CC1 the results were A549 viability -3%, IDH1 R132H inh -15%, Nrf2 activator 0% and Nrf2 block 28%.
CC1=C(c2ccc(C)c(C)c2)S(=O)(=O)N=C1N1CCN(c2cccc(C(F)(F)F)c2)CC1 was read as A549 viability -1%, IDH1 R132H inh -19%, Nrf2 activator -1% and Nrf2 block inconclusive.
`N#CNC(=Nc1cccc(F)c1)SCc1cccc(F)c1` gave ELG1 repair inh -7%, A549 viability -9%, IDH1 R132H inh -3%, Nrf2 activator 18% and Nrf2 block 23µM*.
`CCOC(=O)c1[nH]cnc1C(=O)Nc1cccc(N)n1` gave ELG1 repair inh 9.2µM*, A549 viability -7%, IDH1 R132H inh 3%, Nrf2 activator 0% and Nrf2 block 1%.
For COc1ccc(S(=O)(=O)c2cn(C)c3cc(N4CCCC4)c(F)cc3c2=O)cc1 the results were A549 viability -7%, IDH1 R132H inh -5%, Nrf2 activator 0% and Nrf2 block -23%.
N#CN=c1snc(-c2ccccc2Cl)n1-c1ccccc1Cl was read as A549 viability -3% and Nrf2 block 18%.
CNS(=O)(=O)/C=C/c1ccccc1 was read as ELG1 repair inh 1%, A549 viability 0%, IDH1 R132H inh 2%, Nrf2 activator -1% and Nrf2 block 7%.
`COc1ccc(-c2csc3ncnc(N4CCN(c5ccccc5Cl)CC4)c23)cc1` gave ELG1 repair inh 13µM*, A549 viability 1%, IDH1 R132H inh 2%, Nrf2 activator 0% and Nrf2 block inconclusive.
`COc1ccc2cc(/C=C/C(=O)N3CCN(CC(=O)N4CCCCCC4)CC3)ccc2c1` gave ELG1 repair inh -7%, A549 viability -15%, IDH1 R132H inh 5%, Nrf2 activator 5% and Nrf2 block 21µM*.
`COc1ccc(Cl)cc1Nc1ccc2cc(S(=O)(=O)N3CCCCC3)ccc2n1` gave A549 viability -10%, IDH1 R132H inh 11%, Nrf2 activator 4% and Nrf2 block -16%.
CCOC(=O)Nc1ccc2c(COC(=O)C(NS(=O)(=O)c3ccc(Cl)cc3)C(C)O)cc(=O)oc2c1 (stereo not drawn) was read as ELG1 repair inh 21µM*, A549 viability 0%, IDH1 R132H inh 2%, Nrf2 activator 2% and Nrf2 block -17%.
Screening CCN(C(=O)CSc1cc(-c2ccccc2)c2ccc(OC)cc2n1)C1CCS(=O)(=O)C1 (stereo not drawn) returned ELG1 repair inh inconclusive, A549 viability inconclusive, IDH1 R132H inh 0%, Nrf2 activator 4% and Nrf2 block 23µM*.
Screening Cn1c(=O)c([N+](=O)[O-])c(N2CCSCC2)c2ccccc21 returned ELG1 repair inh inconclusive, A549 viability -12%, IDH1 R132H inh 2%, Nrf2 activator 0% and Nrf2 block -16%.
For CCOc1ccc(-n2ccnc2SCC(=O)Nc2ccc3c(c2)OCO3)cc1 the results were A549 viability 1%, IDH1 R132H inh 27% and Nrf2 activator -1%.
For CC1(C)OC(=O)C2(Cc3ccc(Br)cc3N3CCCCC32)C(=O)O1 (stereo not drawn) the results were A549 viability 2% and Nrf2 block -2%.
Screening COc1cccc(-n2sc3c(c2=S)-c2cc(OC)ccc2NC3(C)C)c1 returned ELG1 repair inh inconclusive, A549 viability -20%, IDH1 R132H inh -2%, Nrf2 activator -1% and Nrf2 block -30%.
Screening COC(=O)c1ccccc1NC(=S)N(Cc1ccc2c(c1)OCO2)Cc1cc2ccc(C)cc2[nH]c1=O returned ELG1 repair inh 5.8µM*, A549 viability 1%, IDH1 R132H inh 8%, Nrf2 activator 3% and Nrf2 block -3%.
CCN(CC)C(=O)[C@H]1CC(CC(=O)NCC23CC4CC(CC(C4)C2)C3)C(=O)N2CCc3c([nH]c4ccc(OC)cc34)[C@]12C (stereo partly drawn) was read as ELG1 repair inh 23µM*, A549 viability -7%, IDH1 R132H inh 26%, Nrf2 activator 5% and Nrf2 block 23µM*.
Screening O=C(Nc1cccc(S(=O)(=O)N2CCCC2)c1)c1cc(-c2ccccn2)nc2ccccc12 returned ELG1 repair inh inconclusive, A549 viability -1%, IDH1 R132H inh -7%, Nrf2 activator 0% and Nrf2 block 9.2µM*.
Screening O=[N+]([O-])c1cc(-c2ccccc2)cc([N+](=O)[O-])c1O returned A549 viability inconclusive, IDH1 R132H inh 14%, Nrf2 activator 4% and Nrf2 block 16µM*.
Screening COc1ccc(-c2nnc(SC)o2)c(OC)c1 returned ELG1 repair inh inconclusive, A549 viability 0%, IDH1 R132H inh 4%, Nrf2 activator 8% and Nrf2 block inconclusive.
Screening O=C(O)c1c(Cl)c(Cl)c(Cl)c(Cl)c1C(=O)OCC1CCCO1 (stereo not drawn) returned IDH1 R132H inh 5% and Nrf2 activator 0%.
For O=C(C1=C[C@H](c2ccccc2)C[C@H](OCc2ccc(CO)cc2)O1)N1CCN(Cc2ccc3c(c2)OCO3)CC1 the results were ELG1 repair inh 8.2µM*, A549 viability -7%, IDH1 R132H inh 12%, Nrf2 activator 6% and Nrf2 block -5%.
